# A selection: hits, their analogues and other compounds. The true share with any hit is near 2.3%.
# FUS suppressor: qHTS for Suppressors of FUS Proteinopathy: Primary screen using FUS-linked yeast assay | 390,000 tested, 0.24% active | S. cerevisiae FUS-expressing, growth rescue, OD600, 24 h | Potency, µM (highest dose often 76.6 µM), hits mostly activators | AID 1347120, 2019;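 also: potency is read from the fitted curve at half-maximal effect; plate controls were DMSO vehicle for no effect and reference control for full effect; nearly all actives have a fitted effect of over 55% in size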
#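 Restored growth of FUS-toxic S. cerevisiae, read as 600 nm absorbance after 24 h at 30C in galactose medium (starting OD 0.005). Controls CP55940 and DMSO.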
# Abeta rescue: qHTS for compounds that reverse cellular toxicity of Amyloid beta (A-beta) peptide in yeast: Primary Screen; AID 1347071, 2019; Potency, µM (titrated, usually from 46.1 µM), most hits filed as activators; yeast expressing A-beta42, growth rescue, OD600, 48 h; response scale: 0% DMSO, 100% iron-clioquinol control; 410,000 tested, 0.063% active; also: potency is read from the fitted curve at half-maximal effect; nearly all actives have a fitted effect of over 55% in size
#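 Growth rescue measured by 600 nm absorbance after 48 h yeast culture at 30 C with compound. Values normalized between DMSO and an equimolar ferric chloride plus clioquinol control.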
# aSyn yeast inh: qHTS of alpha-syn Inhibitors | 370,000 tested, 0.14% active | Yeast expressing alpha-synuclein, growth rescue, BacTiter-Glo, 24 h | Potency, µM (highest dose often 46.1 µM), for inactives: top-dose growth rescue (activation), most hits filed as activators; also: potency is read from the fitted curve at half-maximal effect; % of control where 0% means no effect; nearly all actives have a fitted effect of over 65% in size
#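 Rescue of yeast growth: cells expressing toxic alpha-synuclein, induced in galactose at OD600 0.02, incubated with compound 24 h at 30 C. ATP luminescence quantified growth; inhibitors of toxicity appear as activators.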
# CCT modulator: High-Throughput Screening for Modulators of Cytosolic Chaperonin Activity. activity change, % (no concentration beside the values), hits read low. purified chaperonin ATPase assay, HTRF ADP detection, 30 min. 360,000 tested, 0.3% active; in the data active = activity change below about -30%; also: % is scaled to controls: 0 for no effect and ±100 for the full control effect
#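 We incubate TRiC, 40 or 20 nM final, with library compounds at 76 uM and 10 uM ATP for 30 min at 37 °C. ADP formed is detected with Transcreener HTRF reagents after 30 min at room temperature.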
# TDP43 rescue: qHTS of TDP-43 Inhibitors. 410,000 tested, 1.8% active. Potency, µM (top dose mostly 46.1 µM), without a hit: at the top dose growth rescue (activation), usual class: activators. TDP-43 expressing yeast growth rescue, BacTiter-Glo, 24 h. AID 652104, 2013; also: potency is read from the fitted curve at half-maximal effect; % of control where 0% means no effect; nearly all actives have a fitted effect of over 50% in size
#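 Yeast cells expressing TDP-43 under galactose induction are exposed to compounds for 24 hr at 30 deg C. BacTiter-Glo luminescence measures growth, so protective compounds score as activators.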
# MmCpn inh: Inhibitors of TCP-1 ring complex (TRiC) of Methanococcus maripaludis (MmCpn): qHTS | Chaperonin Mm-Cpn (Methanococcus maripaludis) | purified Mm-Cpn ATPase, ADP Transcreener TR-FRET | Potency, µM (series often up to 76.9 µM), inactives show at the highest dose activity, negative = inhibition, hits mostly inhibitors | 330,000 tested, 0.031% active; also: potency is read from the fitted curve at half-maximal effect; % is scaled to controls: 0 for no effect and ±100 for the full control effect; nearly all actives have a fitted effect of over 80% in size
#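 Purified archaeal Mm-CPN (25nM final) preincubated 10 min at 37degC with compound, then 10uM ATP for 30 min at 37degC; ADP measured by HTRF Transcreener TR-FRET; buffer 30 mM TRIS pH 7.4, 100mM KCl, 5mM MgCl2, 1mM DTT.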
# Numbers without * were called inactive; i = inactive; u = inconclusive; x = no result given; [ ] = dose if it differs, or a comment. Unless noted, calls follow the shape of the dose curve; as a rule, active = well fitted curve in the direction sought with a large enough effect; inconclusive = small, poorly fitted or top-dose-only effect, or another doubt; inactive = no such curve, though single readings can be large; an effect the other way counts as inactive or inconclusive.
SMILES,FUS suppressor,Abeta rescue,aSyn yeast inh,CCT modulator,TDP43 rescue,MmCpn inh
O=C(N/N=C/c1cc(Br)ccc1O)c1ccccc1Cl,i,i,10µM*,-2,14µM*,-1%
Cc1ccc(C(=O)OCc2cc(=O)n3c(C)csc3n2)s1,i,i,-2%,-2,22µM*,1%
CCOC(=O)CSc1nc2cc3c(cc2cc1C#N)OCO3,i,i,30%,-3,8%,-1%
CCCCN1CN2CCc3ccccc3C2CS1(=O)=O (stereo not given),i,x,x,x,x,x
O=C(Nc1ccccc1)OCC1COC(c2ccccc2)(c2ccccc2)O1 (stereo not given),x,i,11%,-2,20µM*,x
O=C(NN=C1CCCCCC1)NC1CCCCC1,i,i,-10%,0,-4%,-3%
S=C(NCCSCc1ccc(Cl)c(Cl)c1)Nc1ccccc1,i,i,9%,-1,11µM*,x
O=C(Cc1ccccc1)N(Cc1cccnc1)c1nc2c(Cl)cccc2s1,i,i,x,x,20µM*,x
CC(=O)N1N=C(c2cccs2)CC1c1cccc([N+](=O)[O-])c1 (stereo not given),i,i,10%,-4,u,0%
Clc1cccc(CNc2ccn3nc(-c4ccccc4)cc3n2)c1,i,u,u,0,13µM*,x
Cc1cc(NC(=O)COC(=O)c2ccccc2OCCOc2ccccc2)ccc1Br,x,x,-2%,x,x,x
CCOC(=O)c1sc(Nc2nc3c(OC)cccc3s2)cc1C,u,i,0%,4,22µM*,-15%
Cc1ccc2nc(-c3ccco3)c(CC(C)(C)C)n2c1,i,i,37%,-2,11µM*,x
COc1cccc(C2=CC(c3ccc(C)cc3)n3ncnc3N2)c1 (stereo not given),x,x,x,x,x,-3%
CCCCCCC(=O)NC1CCCCN(Cc2ccc(C)cc2)C1=O (stereo not given),i,x,x,x,x,x
CC1CCCCN1C(=O)CSc1nc2ccccc2nc1Cc1ccc(Cl)cc1 (stereo not given),25µM*,i,x,x,0%,x
Cc1cccc(NCN2C(=O)C3C4C=CC(C4)C3C2=O)c1 (stereo not given),i,i,0%,-3,11µM*,2%
CC(C)C[C@H](NC1(C(=O)NC2CCCCC2)CCCCC1)C(=O)NCC(c1ccccc1)c1ccccc1,i,x,x,x,x,x
Cc1ccc(F)cc1NC(=O)c1c(-c2ccccc2)noc1C,i,i,0%,-2,20µM*,-1%
Cc1ccccc1NC(=O)[C@@H]1CC(=O)O[C@@H]1c1ccccc1,i,x,x,x,x,x
N/C(=N\OC(=O)c1cccc(F)c1)c1ccccn1,i,i,-3%,0,3.2µM*,3%
Cc1ccccc1NC(=O)COC(=O)CC1CCCC1,i,i,1%,2,-20%,3%
CCCCNC(=O)N1CCC(c2nc3ccc(Cl)cc3[nH]2)CC1,i,x,x,x,x,x
CCOc1cc(C(=O)N2CCC(CC3CC(c4ccccc4)=NO3)(C(=O)NCc3ccc(OC)cc3)CC2)cc(OCC)c1OCC (stereo not given),18µM*,i,0%,2,2%,x
COc1cccc(-c2csc(N3CCN(C(=O)Nc4ccc(Cl)cc4)CC3)n2)c1,i,i,-24%,1,11µM*,-7%
SMILES,FUS suppressor,Abeta rescue,aSyn yeast inh,CCT modulator,TDP43 rescue,MmCpn inh
CC(C)c1onc(C(=O)Nc2cccc(Cl)c2)c1[N+](=O)[O-],i,i,-5%,0,10µM*,-2%
COc1ccc2c(c1)OC[C@H]1[C@H]2N2C(=O)CN(CCc3c[nH]c4ccccc34)C(=O)[C@@]2(C)[C@H]1c1ccccc1,22µM*,i,-1%,0,-7%,-1%
C[C@H]1[C@@H](N)CC[C@@]23CCCN2C(=O)CCC[C@@H]13,i,x,x,x,x,x
O=C(c1ccc(Cl)cc1)N1CCC(Oc2cccnc2)CC1,i,x,x,x,x,x
CN1c2ccsc2C(O)=C(C(=S)Nc2ccccc2)S1(=O)=O,i,i,12%,1,u,0%
Cc1ccc(-n2c(C)cc(C(=O)CSc3nncs3)c2C)cc1,i,i,-20%,0,22µM*,u
CCc1c(C)sc(NC(=O)CC#N)c1C#N,10µM*,i,-2%,-24,-2%,-2%
Cc1c(C(=O)O)cnc2cc(-c3ccc(Cl)cc3)nn12,i,i,-4%,-1,3.5µM*,2%
COc1ccc(-c2nnc(SCc3csc(N)n3)n2C)cc1,i,i,-12%,0,-5%,-8%
O=C(c1ccccc1OCc1ccccc1)N(Cc1ccccn1)CC1CCCO1 (stereo not given),i,x,x,x,x,x
O=C1c2ccccc2C(=O)C1c1ccc(O)cc1,i,i,1%,-4,-11%[0.397 µM],-4%
CC(C)C(=O)N[C@H]1[C@H](O)CCC[C@@]12C(=O)N(Cc1ccccc1)c1ccccc12,i,x,x,x,x,x
CCOC(=O)N1CCc2c(sc3c2c(=O)n(CCc2ccccc2)c(=O)n3Cc2ccc(F)cc2)C1,i,i,x,x,-8%,x
CCOC(=O)c1ccc(NS(=O)(=O)c2ccc(Br)s2)cc1,i,i,x,x,18µM*,x
CC(C)c1nnc(NC(=O)CCC(=O)N2CCN(c3ccc(Cl)cc3)CC2)s1,i,i,3%,-2,-6%,-1%
Cc1cccc(NC(=O)CSc2nnc(-c3cccnc3)n2Cc2ccco2)c1C,i,x,x,x,x,x
Cc1nc(NC(=S)NC(=O)c2ccccc2)sc1C,i,i,-5%,-33*,6%,0%
CCOC(=O)c1noc2ncn(Cc3ccc([N+](=O)[O-])cc3)c(=O)c12,i,i,x,x,20µM*,x
CN(C)c1ccc(N=Cc2ccnc3ccccc23)cc1,x,x,-4%,x,x,x
COc1cccc(C2=C(C(C)=O)Sc3nncn3N2C(C)=O)c1,i,i,x,x,35µM*,x
Cc1cc(C)c2sc(NNC(=O)c3ccc(S(=O)(=O)N4CCc5ccccc5C4)cc3)nc2c1,u,i,5%,-2,7.9µM*,0%
COC(=O)Cn1c(SCCOc2ccccc2Cl)nc2ccccc21,i,i,x,x,28µM*,x
